For 14 compounds, growth results are on record in PubChem BioAssay (NCI).

Among the test systems are DU-145 prostate; K-562 leukemia; MALME-3M melanoma; MDA-MB-231 breast; SF-268 CNS; SF-295 CNS; SF-539 CNS; UACC-257 melanoma; M14 melanoma; RXF 393 renal.
Common to all, as to test: NCI-60 one-dose screen, 48 h (100 = growth as untreated, 0 = no growth, -100 = all killed)
Common to all, as to conditions: 10 µM

This is part of a sample that, as a whole, favours compounds with a hit. Of some 83,000 tested, about 20% had one in any assay.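 Each cell line was grown in a 96-well plate and treated with one concentration of compound for 48 hours. Values below 10 were considered active.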 A number with no mark means an inactive call. Active and inactive are the calls of the source.

Turning to `Cc1ccc(/C=C/C(=O)c2ccc(NC(=O)CSc3nnc(-c4c[nH]c5ccccc45)n3-c3ccccc3)cc2)c(C)c1`, the growth in the test on DU-145 prostate was 41.1%; in the test on K-562 leukemia it was 35.4%; in the test on MALME-3M melanoma, -71.7% (active); with MDA-MB-231 breast, 21.9%; with SF-268 CNS it was 72.3%; in the test on SF-295 CNS, 66.1%. Further, the growth in the test on SF-539 CNS is -95.3% (active); with UACC-257 melanoma it was 90.2%; in the test on M14 melanoma, 53.5%.
As for `CCN1CCN(c2ccc(NC(=O)Nc3ccc(-c4cc(C(=O)NC(C)C)c5ncccc5n4)cc3)cc2C(F)(F)F)CC1`, the growth in the test on DU-145 prostate is -54.9% (active); in the test on MALME-3M melanoma, -97.5% (active); in the test on MDA-MB-231 breast, -91.9% (active); in the test with RXF 393 renal, -96% (active); with SF-268 CNS, -16.3% (active); in the test with SF-295 CNS it was -92.4% (active). Besides, the growth in the test with SF-539 CNS is -98.9% (active); with UACC-257 melanoma it was -95.6% (active); with M14 melanoma it was -88.4% (active).
`Cc1ccc(-c2ccc(SCC(=O)Nc3ccc(Cl)c(C(F)(F)F)c3)nn2)cc1`: the growth in the test on DU-145 prostate is 23.9%; in the test on K-562 leukemia it was 4.76% (active); in the test on MALME-3M melanoma, 38.7%; in the test with RXF 393 renal, -32.5% (active); in the test with SF-268 CNS it was 38.6%; with SF-295 CNS it was 13.2%. Besides, the growth in the test with SF-539 CNS is -35.1% (active); with UACC-257 melanoma, 57.6%; with M14 melanoma, 2.2% (active).
Take `COc1ccc(C=CC(=O)c2ccc(-n3c(C)nc4c(cnn4-c4ccccc4)c3=O)cc2)cc1`: the growth is 83.2% with DU-145 prostate; 12.4% in the test with K-562 leukemia; 60.6% in the test with MALME-3M melanoma; 84.4% in the test on RXF 393 renal; 92.4% in the test with SF-268 CNS; 65.6% in the test with SF-295 CNS. The growth in the test with SF-539 CNS is 77.6%; in the test with UACC-257 melanoma, 74.6%; with M14 melanoma, 53.1%.
As for `O=C1Nc2cc(Cl)ccc2/C1=C/c1cccc(OCc2ccccc2)c1`, the growth in the test with DU-145 prostate is 3.5% (active); with K-562 leukemia, 5.55% (active); in the test on MALME-3M melanoma, 7.06% (active); in the test on RXF 393 renal, -3.3% (active); with SF-268 CNS, -11.4% (active); with SF-295 CNS it was 1.81% (active). In addition, the growth with SF-539 CNS was -56.8% (active); in the test with UACC-257 melanoma it was 1.39% (active); with M14 melanoma, -18.1% (active).
With `Cc1ccc(C(=O)Nc2ccc(-n3c(C)nc4c(cnn4-c4ccccc4)c3=O)cc2)cc1`, the growth with DU-145 prostate was 84.9%; with K-562 leukemia, 31.2%; with MALME-3M melanoma it was 67.7%; with RXF 393 renal, 87.9%; in the test with SF-268 CNS it was 96.3%; in the test with SF-295 CNS, 50.6%. The growth is 81.4% in the test with SF-539 CNS, 42% in the test with UACC-257 melanoma and 73.2% with M14 melanoma.
On to `O=C1Nc2ccc(Cl)cc2/C1=C/c1cccc(OCc2ccccc2)c1`, for which the growth was 45.3% in the test on DU-145 prostate; 10.3% in the test on K-562 leukemia; 45.8% with MALME-3M melanoma; -0.942% (active) in the test with RXF 393 renal; 28.5% with SF-268 CNS; 31.7% in the test on SF-295 CNS. In addition, the growth in the test on SF-539 CNS was 35.3%; with UACC-257 melanoma it was 45.8%; in the test with M14 melanoma it was 27%.
For the compound `Cc1ccc(-c2nc3ccc(C(=O)N=Nc4c(O)[nH]c5ccc([N+](=O)[O-])cc45)cc3[nH]2)cc1`, the growth in the test on DU-145 prostate is 47.8%; in the test with MALME-3M melanoma, 57.5%; in the test with MDA-MB-231 breast it was 66.9%; in the test with RXF 393 renal, 83.5%; with SF-268 CNS, 60.1%; in the test on SF-295 CNS, 93.5%. The growth in the test with SF-539 CNS is 52.7%; in the test with UACC-257 melanoma, 84.8%; with M14 melanoma, 73.8%.
Consider `NC1=NC(c2ccccc2Cl)N=C(Nc2nn[nH]n2)N1` (stereo unspecified), for which the growth with DU-145 prostate is 106%; in the test with K-562 leukemia, 100%; in the test with MALME-3M melanoma it was 101%; with RXF 393 renal, 113%; with SF-268 CNS, 101%; in the test on SF-295 CNS it was 101%. The figures for the growth in the test on SF-539 CNS, in the test on UACC-257 melanoma and with M14 melanoma were 103%, 106% and 106%, respectively.
Turning to `Cc1cccc2cc(-c3cc(-c4ccccc4)nc(=O)[nH]3)c(Cl)nc12`, the growth with DU-145 prostate was 91.7%; in the test with K-562 leukemia it was 44.3%; in the test on MALME-3M melanoma it was 96.6%; in the test on RXF 393 renal, 88.3%; in the test with SF-268 CNS it was 96.3%; in the test with SF-295 CNS, 76%. For the same compound, the growth with SF-539 CNS is 78.1%; with UACC-257 melanoma, 99.7%; with M14 melanoma, 98.6%.
For `O=c1nc(-c2ccccc2)cc(-c2cc3ccccc3nc2Cl)[nH]1`, the growth with DU-145 prostate was 38.4%; in the test on K-562 leukemia it was -11.9% (active); in the test on MALME-3M melanoma it was 54.9%; in the test with RXF 393 renal, -16.1% (active); in the test on SF-268 CNS, 38.2%; in the test with SF-295 CNS, 42.2%. In addition, the growth with SF-539 CNS was -47.4% (active); in the test with UACC-257 melanoma it was 91.2%; in the test with M14 melanoma, 38.6%.
On to `Cc1nc2c(cnn2-c2ccccc2)c(=O)n1-c1ccc(NC(=O)c2ccc(F)cc2)cc1`, for which the growth with DU-145 prostate is 80.7%; with K-562 leukemia, 27.2%; with MALME-3M melanoma it was 68.4%; in the test on RXF 393 renal, 79.1%; with SF-268 CNS, 88.9%; with SF-295 CNS, 39.6%. Further, the growth in the test on SF-539 CNS is 85.5%; with UACC-257 melanoma it was 31.8%; in the test with M14 melanoma, 62.9%.
On to `COc1ccc2nc(Cl)c(-c3cc(-c4ccccc4)nc(N)n3)cc2c1`, for which the growth is 33.3% with DU-145 prostate; 0.267% (active) with K-562 leukemia; 61% with MALME-3M melanoma; -19.8% (active) with RXF 393 renal; 58.8% in the test with SF-268 CNS; 30.4% in the test with SF-295 CNS. Moreover, the growth with SF-539 CNS was -45.6% (active); in the test with UACC-257 melanoma it was 71.6%; in the test with M14 melanoma, 44.1%.
Turning to `O=C(COc1ccc(NC(=O)Nc2ccc(Cl)cc2)cc1)N=Nc1c(O)[nH]c2ccc([N+](=O)[O-])cc12`, the growth in the test on DU-145 prostate was 60.3%; with MALME-3M melanoma, 12.1%; in the test on MDA-MB-231 breast it was -44.7% (active); with RXF 393 renal, 73.1%; with SF-268 CNS, 19.5%; in the test on SF-295 CNS it was 87.3%. In addition, the growth in the test on SF-539 CNS was 16.5%; in the test on UACC-257 melanoma, 74.9%; in the test with M14 melanoma it was 21.2%.
